As usually defined, the Inhibition is how much of the control response was suppressed. Read a low Inhibition as little suppression.

The subject of this assay is Plasmodium falciparum. The experiment in a line: GSK_TCMDC: Inhibition of Plasmodium falciparum 3D7 in whole red blood cells, using parasite LDH activity as an index of growth. Test compounds present at 2uM. Format: functional.
The compound `COc1ccc(-c2nc3c(N)nc(N)nc3nc2-c2ccccc2Cl)cc1.COc1ccc(-c2nc3nc(N)nc(N)c3nc2-c2ccccc2Cl)cc1.Cl` registered an Inhibition of 93%.
For `Cl.c1cc(COc2ccc(C3=NCCN3)cc2)nc(COc2ccc(C3=NCCN3)cc2)c1`, the Inhibition is listed as 100%.
The compound `CC(=O)c1ccc(-c2ccc(C(=O)NCCCCN3CCC(c4ccc5c(c4OCC(N)=O)CCCC5)CC3)cc2)s1` registered an Inhibition of 90%.
The figure for `CC(C)(C)OC(=O)NCc1ccc(Nc2nnc(-c3ccc(OCC(=O)NC[C@@H]4CC[C@H]5C[C@@H]4C5(C)C)c([N+](=O)[O-])c3)o2)cc1` is 94%; for `CCOc1c(Br)cc(Cl)cc1CNCCCNc1nc2ccccc2[nH]1.Cl` it is 98%.
For `CN1C(=CC(=O)NC(=O)c2ccccc2)C(C)(C)c2ccccc21`, the Inhibition was 93%.
The compound `O=C(NCCCCN1CCC(c2ccc3c(c2OCCCO)CCCC3)CC1)c1ccc(-c2ccc(C(F)(F)F)cc2)cc1` displayed an Inhibition of 83%.
Take `CCCCCCN1CCC(NCc2ccc(OCCN3CCCC3)cc2)CC1.O=C(O)C(F)(F)F`: the Inhibition came to 100%.
For the compound `CCCCCOc1ccc(N2C(N)=NC(N)=NC2(C)C)cc1.Cl`, the Inhibition was 97%.
In turn, `COc1ccc2nccc([C@@H](O)CN3CCC(NCCOc4cccc(F)c4F)CC3)c2c1.O=C(O)C(=O)O` gave an Inhibition of 100%.
`Cc1cc(C(=O)NC2CCN(CC3(c4ccccc4)CCCCC3)CC2)on1` returned an Inhibition of 97%.
As for `CCOC(=O)c1cc(C(=O)NCCCCN2CCC(c3ccc4c(c3OC)CCCC4)CC2)ccc1-c1ccc(C(F)(F)F)cc1`, the Inhibition was 100%.
On to `CCOc1ccc(C2CCN(CCN3CCC(NC(=O)c4ccc(-c5ccc(C(F)(F)F)cc5)cc4)CC3)CC2)c(OCC2CC2)c1`, for which the Inhibition was found to be 99%.
The figure for `COc1ccc2cc(C(C)NC3CCN(c4cccc(NC(=O)c5ccncc5)c4)CC3)ccc2c1` (centres undefined) is 91%.
For `CN(C)c1ccc(-c2csc(C(=O)NC3CCCCN(Cc4ccc(C(C)(C)C)cc4)C3)c2)cc1.O=C(O)C(F)(F)F` (centres undefined), the Inhibition is 84%.
The compound `COc1cc(Nc2ncc3c(C)nc(-c4cc5ccccc5[nH]4)n3n2)cc(OC)c1OC` returned an Inhibition of 91%.
Regarding `CCCc1nc2c(N3CCCN(C(=O)NC4CCCCC4)CC3)cccc2n1Cc1ccccn1`, the Inhibition is on record as 89%.
In the case of `CNC(=O)c1cnc(Nc2ccc(N3CCN(C)CC3)c(C)c2)nc1NC.Cl` it was 97%.
`Cl.Nc1ccc(-c2nc3c(ccc4ccccc43)[nH]2)cc1` came in with an Inhibition of 84%.
With `COc1ccc2nccc([C@@H](O)CN3CCC(NCc4cc5sccc5nc4C(F)(F)F)CC3)c2c1.O=C(O)C(=O)O`, the Inhibition stood at 89%.
For `CC1(C)C(=O)Nc2ccc3c(c21)CC1SC(=O)NN=C31` (centres undefined), the Inhibition is 96%.
Compound `CC(C)Nc1cc(C(=O)N[C@@H](Cc2ccccc2)[C@H](O)CNCc2cccc(C(F)(F)F)c2)c(F)c(N2CCCCS2(=O)=O)c1.O=CO` came in with an Inhibition of 93%.
Compound `Cc1cccc2nc(-c3ccc(-c4ccc(C(=O)NCCc5cn(C)cn5)cc4)s3)[nH]c12` registered an Inhibition of 88%.
With `O=C(/C=C/c1ccc(Cl)c(Cl)c1)NCCCCCN1CC[C@H](NC(=O)/C=C/c2ccccc2)C1`, the Inhibition was found to be 93%.
In turn, `CC1=C(C(=O)OCCOCc2ccccc2)C(c2ccccc2C(F)(F)F)C(C(=O)OCCOCc2ccccc2)=C(C)N1` had an Inhibition of 89%.
`C[C@H](Cc1ccc(OCCCCOc2ccc(C[C@@H](C)NC[C@H](O)c3cccc(Cl)c3)cc2)cc1)NC[C@H](O)c1cccc(Cl)c1` showed an Inhibition of 100%.
In the case of `FC(F)(F)c1ccc2[nH]c(-c3ccc(-c4cccc(CNCCN5CCNCC5)c4)cc3)nc2c1.O=C(O)C(F)(F)F` it was 92%.
In the case of `Cc1[nH]c2ccccc2c1C(=O)C(C)Sc1nnc(-c2ccccc2F)o1` (centres undefined) it was 99%.
`CN1CCN(c2ccc(CNc3ccc4ncc(-c5cccc(OC(F)(F)F)c5)n4n3)cc2)CC1` yielded an Inhibition of 89%.
Consider `CCCC(=O)Nc1ccc(OCCCN(Cc2cccc(C(F)(F)F)c2)c2ccc(C#N)c(C(F)(F)F)c2)cc1`, for which the Inhibition was found to be 90%.
The figure for `COc1ccc(N2CCN(CCCC/C=C/c3ccc(NC(=O)c4cc(Cl)cc(Cl)c4)cc3)CC2)c(OC)c1` is 99%.
The figure for `O=C(/C=C/c1ccc2ccccc2c1)NCCCCCN1CCC(c2c[nH]c3ccccc23)CC1` is 90%; for `COc1ccc2ncc(F)c(CCN3C[C@H](CNCc4cc(C#N)c5c(c4)OCCO5)[C@H](O)C3)c2n1.Cl` it is 100%.
Regarding `N#Cc1ccc2[nH]cc(-c3cn4cc(SC5CCCC5)ccc4n3)c2c1`, the Inhibition is reported as 92%.
`COc1cccc(C(=O)Nc2ccc(S(=O)(=O)c3cc4c(cc3OC)CCN(C)CC4)cc2)c1` registered an Inhibition of 86%.
For the compound `COc1ccc(-c2ccc(NC(=O)c3ccc(Cl)cc3)cc2)cc1CN1CCN(C)CC1.O=C(O)C(F)(F)F`, the Inhibition was 86%.
`CCCCc1cc(NCC)nc(Nc2ccc(F)cc2)n1` displayed an Inhibition of 98%.
In the case of `NC1CCCN(Cc2cccc(-c3ccc(-c4nc5ccccc5[nH]4)cc3)c2)C1.O=C(O)C(F)(F)F` (centres undefined) it was 100%; in that of `O=C(/C=C/c1ccc(Cl)c(Cl)c1)NCCCCCN1CCCC(CNC(=O)Nc2ccc(C(F)(F)F)cc2)C1` (centres undefined), 100%.

The record behind these values is ChEMBL document CHEMBL1157539, “Thousands of chemical starting points for antimalarial lead identification” (Nature, 2010).
